Assay results: publication PMC5540273 (PLoS ONE, 2017)

What was measured:
Conditions in all cases: concentration: 1 μM,replicates: in singlicate; n = 1
MTOR = test system: MTOR
MUSK = test system: MUSK
MYLK2 = test system: MYLK2
MYLK4 = test system: MYLK4
MYLK = test system: MYLK
MYO3A = test system: MYO3A
MYO3B = test system: MYO3B
NDR1 = test system: T1, NDR1
T1 construct: gene STK38

NDR2 = test system: NDR2
NEK10 = test system: NEK10
NEK11 = test system: NEK11
NEK1 = test system: NEK1
NEK2 = test system: NEK2
NEK3 = test system: NEK3
NEK4 = test system: NEK4
NEK5 = test system: NEK5
NEK6 = test system: NEK6
NEK7 = test system: NEK7
NEK9 = test system: NEK9
NIK = test system: T2, NIK
T2 construct: gene MAP3K14
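Also: KINOMEscan kinase panel screen.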

| SMILES | %Inh (MTOR) [%] | %Inh (MUSK) [%] | %Inh (MYLK2) [%] | %Inh (MYLK4) [%] | %Inh (MYLK) [%] | %Inh (MYO3A) [%] | %Inh (MYO3B) [%] | %Inh (NDR1) [%] | %Inh (NDR2) [%] | %Inh (NEK10) [%] | %Inh (NEK11) [%] | %Inh (NEK1) [%] | %Inh (NEK2) [%] | %Inh (NEK3) [%] | %Inh (NEK4) [%] | %Inh (NEK5) [%] | %Inh (NEK6) [%] | %Inh (NEK7) [%] | %Inh (NEK9) [%] | %Inh (NIK) [%] |
| --- | --- | --- | --- | --- | --- | --- | --- | --- | --- | --- | --- | --- | --- | --- | --- | --- | --- | --- | --- | --- |
| Cl.Cl.NC[C@H](CC1CCCCC1)NC(=O)c1cc(Br)c(-c2ccnc3[nH]ccc23)s1 [GSK1581427] | 6 | 3 | 19 | 99.7 | 40 | 0 | 0 | 95.1 | 82 | 0 | 0 | 37 | 0 | 17 | 23 | 0 | 0 | 0 | 1 | 38 |
| Cc1ccc(-n2nc(C(C)(C)C)cc2NC(=O)Nc2ccc(OCCN3CCOCC3)c3ccccc23)cc1 [GW839464] | 19 | 0 | 0 | 0 | 3 | 0 | 15 | 5 | 2 | 0 | 0 | 2 | 0 | 9 | 0 | 21 | 0 | 0 | 0 | 0 |
| Cl.Oc1cc(-c2nc(-c3ccccc3)[nH]c2-c2ccncc2)ccc1Cl [SB-386023] | 0 | 0 | 0 | 11 | 0 | 27 | 0 | 10 | 0 | 0 | 18 | 0 | 0 | 0 | 10 | 0 | 28 | 14 | 0 | 1 |
| NC(=O)c1cc(-c2ccccc2)cc2c(C3CCNCC3)c[nH]c12 [GSK301362] | 3 | 21 | 40 | 99 | 15 | 0 | 0 | 0 | 0 | 24 | 0 | 0 | 10 | 7 | 4 | 12 | 0 | 3 | 21 | 0 |
